# In the supplement of paper PMC9023506:
# Where a name gives a salt, the structure may show the parent alone.
# System: Danio rerio larvae (5 dpf)
# Assay: habituation to 1-s acoustic pulses, difference vs DMSO (percentage points (treated minus DMSO)); higher = more of the behaviour than the DMSO vehicle control
# Settings: 10 µM; exposure time: 3 h pre-incubation + 3 h imaging
# Procedure: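 5-dpf wild-type zebrafish larvae were imaged in 96-well plates. They were treated with 190 Tocris FDA-approved drugs at 10 µM (1 µl/ml DMSO) for 3 h before and 3 h during imaging at 28.5 °C, 48 larvae per drug. Automated image analysis gave % time moving and optomotor responses. Values are drug group mean minus DMSO vehicle mean (n=844), in percentage points, for 10 behaviours.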
row,Compound,habituation to 1-s acoustic pulses
1,O=c1[nH]c(=O)n([C@H]2C[C@H](O)[C@@H](CO)O2)cc1C(F)(F)F [Trifluorothymidine],4.64
2,N#Cc1ccc2[nH]cc(CCCCN3CCN(c4ccc5oc(C(N)=O)cc5c4)CC3)c2c1 [Vilazodone hydrochloride],-3.73
3,O=C1CCc2cc(OCCCCc3nnnn3C3CCCCC3)ccc2N1 [Cilostazol],-0.365
4,CCCN(CCC)S(=O)(=O)c1ccc(C(=O)O)cc1 [Probenecid],4.24
5,CC(C)(C(=O)c1cccnc1)c1cccnc1 [Metyrapone],-0.218
6,CCCCCOC(=O)Nc1nc(=O)n([C@@H]2O[C@H](C)[C@@H](O)[C@H]2O)cc1F [Capecitabine],-3.26
7,C=CC(=O)N1CCC[C@@H](n2nc(-c3ccc(Oc4ccccc4)cc3)c3c(N)ncnc32)C1 [Ibrutinib],-7.68
8,CO[C@H]1/C=C/O[C@@]2(C)Oc3c(C)c(O)c4c(O)c(c5c(nc6cc(C)ccn65)c4c3C2=O)NC(=O)/C(C)=C\C=C\[C@H](C)[C@H](O)[C@@H](C)[C@@H](O)[C@@H](C)[C@H](OC(C)=O)[C@@H]1C [Rifaximin],-3.04
9,C[C@]12CCC(=O)C=C1CC[C@@H]1[C@@H]2[C@@H](O)C[C@@]2(C)[C@H]1CC[C@]2(O)C(=O)CO [Hydrocortisone],2.73
10,CC(=O)Oc1cc2c(s1)CCN(C(C(=O)C1CC1)c1ccccc1F)C2 (stereo not given) [Prasugrel],2.1
11,CN1CCC[C@@H]1CCO[C@](C)(c1ccccc1)c1ccc(Cl)cc1 [Clemastine fumarate],-5.08
12,Cn1cnc([N+](=O)[O-])c1Sc1ncnc2[nH]cnc12 [Azathioprine],-2.96
13,Nc1nc(F)nc2c1ncn2[C@@H]1O[C@H](CO)[C@@H](O)[C@@H]1O [Fludarabine],-1.56
14,COC(c1ccccc1)(c1ccccc1)[C@H](Oc1nc(C)cc(C)n1)C(=O)O [Ambrisentan],1.34
15,Cc1ccsc1C(=CCCN1CCC[C@@H](C(=O)O)C1)c1sccc1C [Tiagabine hydrochloride],6.27
16,CNCc1ccc(-c2[nH]c3cc(F)cc4c3c2CCNC4=O)cc1 [Rucaparib camsylate],4.21
17,OCc1cc(C(O)CNCCCCCCOCCCCc2ccccc2)ccc1O (stereo not given) [Salmeterol xinafoate],0.0601
18,CC(=O)S[C@@H]1CC2=CC(=O)CC[C@]2(C)[C@H]2CC[C@@]3(C)[C@@H](CC[C@@]34CCC(=O)O4)[C@H]12 [Spironolactone],-0.287
19,CC#C[C@]1(O)CC[C@H]2[C@@H]3CCC4=CC(=O)CCC4=C3[C@@H](c3ccc(N(C)C)cc3)C[C@@]21C [Mifepristone],-0.152
20,O=C(c1ccc(OCCN2CCCCC2)cc1)c1c(-c2ccc(O)cc2)sc2cc(O)ccc12 [Raloxifene hydrochloride],1.64

row,Compound,habituation to 1-s acoustic pulses
1,O=C(O)c1cc(/N=N/c2ccc(S(=O)(=O)Nc3ccccn3)cc2)ccc1O [Sulfasalazine],0.389
2,CN(C)CCc1c[nH]c2ccc(Cn3cncn3)cc12 [Rizatriptan benzoate],-2.41
3,Cc1c(-c2ccc(O)cc2)n(Cc2ccc(OCCN3CCCCCC3)cc2)c2ccc(O)cc12 [Bazedoxifene acetate],0.273
4,C[C@@H]1C[C@H]2[C@@H]3CCC4=CC(=O)C=C[C@]4(C)[C@@]3(F)[C@@H](O)C[C@]2(C)[C@@]1(O)C(=O)CO [Dexamethasone],2.44
5,CNC(=O)c1ccccc1Sc1ccc2c(/C=C/c3ccccn3)n[nH]c2c1 [Axitinib],-2.02
6,O=C(O)C[C@H](O)C[C@H](O)/C=C/c1c(C2CC2)nc2ccccc2c1-c1ccc(F)cc1 [Pitavastatin calcium],-6.74
7,Nc1nc2c(ncn2COCCO)c(=O)[nH]1 [Acyclovir],1.89
8,Cc1ccc(NC(=O)c2ccc(CN3CCN(C)CC3)cc2)cc1Nc1nccc(-c2cccnc2)n1 [Imatinib mesylate],3.16
9,CCCCNc1cc(C(=O)O)cc(S(N)(=O)=O)c1Oc1ccccc1 [Bumetanide],-0.875
10,CCCN(CCc1cccs1)[C@H]1CCc2c(O)cccc2C1 [Rotigotine hydrochloride],-12.9
11,CN(C)C(=N)NC(=N)N [Metformin hydrochloride],0.867
12,Brc1c(NC2=NCCN2)ccc2nccnc12,-5.95
13,COc1ccc(C[C@@H](C)NC[C@H](O)c2ccc(O)c(NC=O)c2)cc1 [Arformoterol tartrate],-3.34
14,OC(c1cc(C(F)(F)F)nc2c(C(F)(F)F)cccc12)C1CCCCN1 (stereo not given) [Mefloquine hydrochloride],0.613
15,CN1CC[C@@H](NC(=O)Nc2ccc(C#N)cc2)C[C@@H]1c1nc2ccccc2[nH]1,-0.957
16,CC(C)C(=O)OCC(=O)[C@@]12O[C@H](C3CCCCC3)O[C@@H]1C[C@H]1[C@@H]3CCC4=CC(=O)C=C[C@]4(C)[C@H]3[C@@H](O)C[C@@]12C [Ciclesonide],-1.43
17,CC(C)N(CCCCOCC(=O)NS(C)(=O)=O)c1cnc(-c2ccccc2)c(-c2ccccc2)n1 [Selexipag],-0.45
18,CCc1nc(N)nc(N)c1-c1ccc(Cl)cc1 [Pyrimethamine],5.04
19,CC(CCc1ccc(O)cc1)NCCc1ccc(O)c(O)c1 (stereo not given) [Dobutamine hydrochloride],1.34
20,CC(C)Nc1cccnc1N1CCN(C(=O)c2cc3cc(NS(C)(=O)=O)ccc3[nH]2)CC1 [Delavirdine mesylate],-7.61
